In the supplement of paper PMC3334620:
In all, about 33,000 sequences were measured (“E-score (-0.5 to 0.5)”: median about -0.012, highest 2% from about 0.29 on). Many of the other results were omitted from the sample, so the highest values are more common in it than they were.

target: T1, Ybr033w (UniProt P38073); experiment: PBM E-score (8-mer binding enrichment) (E-score (-0.5 to 0.5)); higher = stronger / more preferred TF binding; conditions: protein concentration: 200 nM; construct: GST-full length
T1 sequence: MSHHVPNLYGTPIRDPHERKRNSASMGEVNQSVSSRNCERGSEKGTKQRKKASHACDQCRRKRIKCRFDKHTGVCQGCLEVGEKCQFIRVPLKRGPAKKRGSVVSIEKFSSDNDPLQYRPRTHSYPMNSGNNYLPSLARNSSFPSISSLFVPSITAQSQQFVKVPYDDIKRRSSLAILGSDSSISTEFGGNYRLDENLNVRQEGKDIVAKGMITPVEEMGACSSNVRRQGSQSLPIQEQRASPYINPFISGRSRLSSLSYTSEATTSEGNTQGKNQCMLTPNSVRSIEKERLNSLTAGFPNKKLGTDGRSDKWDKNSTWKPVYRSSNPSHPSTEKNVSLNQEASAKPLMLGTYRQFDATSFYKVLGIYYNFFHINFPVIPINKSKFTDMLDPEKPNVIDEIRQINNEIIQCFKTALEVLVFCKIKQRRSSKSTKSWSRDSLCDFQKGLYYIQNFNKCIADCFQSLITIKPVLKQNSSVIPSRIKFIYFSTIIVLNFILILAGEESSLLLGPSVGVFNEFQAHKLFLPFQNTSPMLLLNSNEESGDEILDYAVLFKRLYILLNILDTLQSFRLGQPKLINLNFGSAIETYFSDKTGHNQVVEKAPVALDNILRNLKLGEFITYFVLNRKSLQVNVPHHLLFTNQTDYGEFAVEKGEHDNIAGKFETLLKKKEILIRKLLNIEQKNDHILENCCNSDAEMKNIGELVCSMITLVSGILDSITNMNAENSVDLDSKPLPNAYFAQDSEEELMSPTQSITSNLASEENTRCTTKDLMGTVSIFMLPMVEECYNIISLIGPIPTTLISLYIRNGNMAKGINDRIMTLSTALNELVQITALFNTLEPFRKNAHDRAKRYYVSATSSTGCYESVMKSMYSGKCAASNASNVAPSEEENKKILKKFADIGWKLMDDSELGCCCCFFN
Summary of the method: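 Using PURExpress in vitro transcription/translation, GST-tagged yeast transcription factors were made in full-length or DNA-binding-domain form. These were applied at about 100-200 nM to double-stranded universal all-10-mer Agilent arrays, and bound protein was detected with fluorescent anti-GST. Scans were normalised with masliner before the Universal PBM Analysis Suite assigned E-scores to ungapped eight-base words pooled with their reverse complements.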

Sequence | PBM E-score
AAGATATC | 0.117
AAATCCGA | 0.12
TAATATCA | 0.319
ATAATATA | 0.321
AGGTCAGC | 0.0524
AGTATTGC | 0.169
TGGGAAAA | 0.316
GATGCATC | 0.0586
GCGTTCAC | -0.0913
ATAAATGC | 0.0963
ATAATCAG | 0.092
ACCCTACT | 0.0025
CGTATTTA | 0.311
AGTATTTA | 0.301
AGAGGAGG | -0.26
GAGTAGTA | 0.163
CAACAAAC | 0.161
GCTTTCCC | -0.253
ATCTGGGC | -0.0818
CTGATTAA | 0.22
AGCACTCC | -0.0492
CAAGTCGA | -0.0109
ATCTAGAA | 0.214
CTCAATAA | 0.12
CGGGAAAC | 0.0713
GATTAACA | 0.396

Sequence | PBM E-score
AAACGTTC | 0.0667
CATCTGTA | -0.105
CGATATTC | 0.123
CTTCATCC | -0.0751
GGGAATCA | 0.0407
GCGCGCGC | 0.334
ATAATTAA | 0.414
ACTTTAGG | -0.0326
GGATAGTA | 0.206
AATTTCCT | 0.273
AATTGTTA | 0.314
AACATTTA | 0.296
ACGTTACT | 0.0376
CTACAAAC | 0.152
AATATAAT | 0.236
GAATTTAA | 0.0723
AGCTCTGG | -0.197
AGTCGACT | 0.204
TGGATACA | 0.0503
AACCACAT | 0.00349
CCATCTGA | 0.0862
AGGATACT | -0.0125
AATGCGAT | -0.0207
CATTGTTC | 0.31
ATGATCCG | 0.412
ACATAAGA | 0.293

Sequence | PBM E-score
TGATATAA | 0.179
GATTTACA | 0.297
ATTGCCAA | -0.00029
CATTACAA | 0.19
AGCAATAG | 0.0737
CTCATCCC | -0.189
AATATTAC | 0.283
CCCACCTC | -0.244
GATAATCA | 0.236
CGCTACAA | 0.111
ACTAGGGA | -0.159
AGTATTCC | 0.161
GAAGATAC | 0.17
ACTGGCCC | 0.0468
CTGTTAAA | 0.109
ACGCCCTG | -0.16
CGATTGGC | -0.0233
CTACAAAA | 0.00298
GATCTTCC | 0.33
AGATTTTC | 0.322
CGGGGTAG | -0.177
ATTAGAGA | 0.115
GAATTACC | 0.139
AGGAAAAC | 0.12
AAGGTTTG | 0.227
TGGAAACA | -0.0929

Sequence | PBM E-score
GTTAGTTA | 0.262
ACTAATAG | 0.2
GAAAATTC | 0.285
GTGGTAGA | -0.158
CGGGAAAA | 0.298
ATATTCTG | 0.157
ACCGTGAC | -0.159
CGTAATTA | 0.29
AGCACAAG | -0.0143
AAAGGATG | 0.163
AATACATG | 0.222
ATCGTTTA | 0.307
AGCTTACT | 0.0872
AAATAGAG | 0.247
CATGGTGA | 0.137
AAATTATG | 0.227
TTGTTAAA | 0.0557
ATTAGATG | 0.329
AAATAATA | 0.344
ACTTTTAA | 0.125
ACTCTAAC | 0.17
ACGCAACG | 0.0621
CCTATTTC | 0.124
CGTGAACA | 0.00947
AAAAGACA | 0.292
CATGTAAG | -0.0133

Sequence | PBM E-score
GTAAACAA | 0.298
CCGGAATC | -0.0781
CCGGATTA | 0.34
CTATTCAA | 0.0501
AATATAAA | 0.344
AATTTACT | 0.311
AACATTTC | 0.272
GCATTATA | 0.0824
TAATAGTA | 0.297
AGAACAAG | 0.212
CTTGCTGA | 0.0188
CTGGGAAA | 0.135
CTATCTGC | -0.0829
AAGCCATA | 0.0179
AAGCTTAC | 0.0655
AGGGATCA | 0.169
TCATAACA | 0.23
CATTAATG | 0.23
TAGACAAA | 0.0827
TCTGCGCA | 0.0104
CGGTATGA | 0.0788
AGCCCTGG | -0.252
ACTACTAA | 0.173
ATAAAAGG | -0.0365
CCCACCAC | -0.0659
GTGGAAAC | -0.0663

Sequence | PBM E-score
ACCCTTCC | -0.0151
AAACATCC | 0.192
AAATTGTT | 0.317
CAAGTCTC | -0.0267
ATCCATGC | 0.0934
AATTTTAC | 0.282
TTTTAAAA | 0.073
TAAAATCA | 0.274
ACTTACCA | 0.0956
TTAAAGAA | 0.117
ATCACAAG | 0.107
CAATTTCC | 0.195
CTTCATTA | 0.291
GTTGTCCA | 0.00858
ACTTAATC | 0.275
AGCTCTGA | -0.0863
CGACTGCA | -0.126
AGTCACAT | 0.0586
AGTTGGAT | 0.288
AGTGGTCG | -0.159
CAATTATG | 0.08
GCGCGATA | 0.181
CTTATCCC | -0.16
GAATTCAA | 0.177
GCAATTTA | 0.307
GAATAACA | 0.367

Sequence | PBM E-score
CTAAAGAA | 0.0669
ATATTATC | 0.265
CACGCGCG | -0.0876
CGGGGCGA | -0.145
AAACTTAC | 0.168
CATGAGGA | 0.0386
AAAAGCCC | -0.113
ACCGGAAA | 0.151
CATTGTAC | 0.0182
CGTTAATC | 0.248
GAGAATGA | 0.122
CCCATCCC | -0.23
AGATGCAG | 0.0243
GCGGAACA | 0.265
GATAAACA | 0.298
CAATTATC | 0.365
AATAAAGT | 0.265
AACAATCC | 0.338
CTGCACCC | -0.204
TGGAACAA | 0.434
